Measured values published in PubChem BioAssay (NCI).
This is part of a sample that, as a whole, favours compounds with a hit. Of some 83,000 tested, about 20% had one in any assay.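 Treatment: one concentration, 48 hours, 96-well format. Scoring: percent growth, with anything below 10 considered active.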 Values without a mark were called inactive. The source made the active and inactive calls.

Assays:
Test in all cases: NCI-60 one-dose screen, 48 h (100 = growth as untreated, 0 = no growth, -100 = all killed)
SK-MEL-2 melanoma = conditions: 10 µM unless noted
EKVX NSCLC = conditions: 10 µM unless noted
SN12C renal = conditions: 10 µM unless noted
UO-31 renal = conditions: 10 µM unless noted
TK-10 renal = conditions: 10 µM unless noted
ACHN renal = conditions: 10 µM unless noted
CAKI-1 renal = conditions: 10 µM
A498 renal = conditions: 10 µM unless noted
CCRF-CEM leukemia = conditions: 10 µM unless noted
MOLT-4 leukemia = conditions: 10 µM unless noted
SR leukemia = conditions: 10 µM unless noted
RPMI-8226 leukemia = conditions: 10 µM unless noted
OVCAR-8 ovarian = conditions: 10 µM unless noted
OVCAR-5 ovarian = conditions: 10 µM unless noted
OVCAR-4 ovarian = conditions: 10 µM unless noted
SK-OV-3 ovarian = conditions: 10 µM unless noted
IGROV1 ovarian = conditions: 10 µM unless noted
OVCAR-3 ovarian = conditions: 10 µM unless noted
NCI/ADR-RES ovarian = conditions: 10 µM unless noted
HS 578T breast = conditions: 10 µM unless noted

Structure (SMILES)	growth (SK-MEL-2 melanoma)	growth (EKVX NSCLC)	growth (SN12C renal)	growth (UO-31 renal)	growth (TK-10 renal)	growth (ACHN renal)	growth (CAKI-1 renal)	growth (A498 renal)	growth (CCRF-CEM leukemia)	growth (MOLT-4 leukemia)	growth (SR leukemia)	growth (RPMI-8226 leukemia)	growth (OVCAR-8 ovarian)	growth (OVCAR-5 ovarian)	growth (OVCAR-4 ovarian)	growth (SK-OV-3 ovarian)	growth (IGROV1 ovarian)	growth (OVCAR-3 ovarian)	growth (NCI/ADR-RES ovarian)	growth (HS 578T breast)
CS(=O)(=O)c1ccc(-c2nn(-c3ccccc3)cc2/C=N/NC(=O)c2ccncc2)cc1	107%	98.4%	98.6%	94.2%	97.3%	107%	93.9%	113%	102%	97.2%	87%	115%	101%	107%	104%	109%	104%	109%	94.7%	
COc1ccc(-c2nnc(SCc3ccc(O)c4ncccc34)n2-c2ccccc2)cc1	33.8%	23.6%	24.3%	-12.2% (active)	38.4%	4.43% (active)	11.5%	35.3%	10.7%	17.2%	34.3%	10.9%	16.1%	53.3%	13.6%	12.5%	10%	8.67% (active)	4.3% (active)	22.1%
O=C1c2c(c3c4cccnc4[nH]c3c3ccc4ccccc4c23)C(=O)N1CCN1CCNCC1	113%	92.4%	76.7%	58%	136%	37%	52.2%	70.2%	27.2%	8.49% (active)	-6.6% (active)	74.3%	50.8%	113%	105%	101%	51.7%		81.4%	107%
COc1ccc(N2C(=O)c3cc(OC)c(OC)cc3NC2SCc2ccccc2)cc1 (stereo not given)	99.6%	91.8%	102%	88.4%	129%	94.3%	104%	107%	105%	88%	83.5%	114%	103%	109%	102%	112%	102%	125%	99.7%	125%
Cc1ccc(NC(=O)c2ccc(CN3CCN(C)CC3)c(C(F)(F)F)c2)cc1Oc1ccc(-c2[nH]nc3ncnc(N)c23)cc1	84.1%	109%	80.7%	83%	119%	83%	92.1%	113%	8.05% (active)	43%	2.87% (active)	18.1%	94.5%	95.3%	90.7%	97%	82.7%	113%	52%	72.8%
Cc1nn(-c2ccccc2)cc1/C=N/Nc1nc(Nc2ccccc2)nc(Nc2ccc(S(N)(=O)=O)cc2)n1	54.8%	18.8%	0.245% (active)	-4.7% (active)	44.5%	0.841% (active)	-27.8% (active)	-30.3% (active)	8.85% (active)	6.35% (active)	33.6%	-23.1% (active)	18.2%	-13.2% (active)	14.9%	50.5%	13.1%	-31.1% (active)	76.4%	13.8%
COc1cc(/C=C/C(=O)c2ccc(NC(=O)CSc3nnc(-c4ccc5nc(-c6ccccc6)[nH]c5c4)o3)cc2)cc(OC)c1OC	105%	99%	90.8%	89.4%	137%	101%	105%	84.4%	37.5%	65%	36.8%	30.7%	97.1%	102%	99.5%	116%	97.2%	72.1%	100%	85.5%
CC(C)=CCC[C@](C)(O)[C@H]1CC[C@]2(C)[C@@H]1CC[C@@H]1[C@@]3(C)CCC(NC(=O)c4ccccc4C(=O)O)C(C)(C)[C@@H]3CC[C@]12C (stereo not given in full)	39.8%	101%	92.9%	85.2%	106%	73.5%	66.4%	103%	95.9%	97.5%	86.9%	90.9%	96.3%	94.9%	105%	104%	102%		98.3%	89.2%
CCN(CC)c1ccc2cc(C(=O)NCCOCCOCCOCCn3cc(CCC(=O)Nc4ccc(C(=O)c5ccc(NC(=O)OC(C)(C)C)cc5)cc4)nn3)c(=O)oc2c1	67.6%	73.5%	68.7%	62.5%	95.6%	84.1%	25.7%	84.8%	19%	21.4%	44%	16.2%	17.4%	99.8%	33.5%	98.3%	41.1%	44.6%	88.3%	83.7%
Oc1ccc(CSc2nnc(-c3ccncc3)n2-c2ccccc2)c2cccnc12	29.7%	48.2%	11%	9.11% (active)	34.1%	14.4%	15.7%	44%	13.1%	20.1%	35.6%	13.6%	18.3%	45.7%	17%	9.36% (active)	8.84% (active)	5.81% (active)	9.52% (active)	15.4%
Cc1cc2nc(C(Cl)Cl)nc(-c3ccco3)n2n1	103%	63.8%	93.7%	90.7%	89.5%	22%	51.2%	51.7%	98.2%	74.3%	86.8%	44.3%	80.5%	75.8%	79.5%	93.3%	91.1%	22.4%	62.6%	94%
N#Cc1c(NC(=O)c2ccccc2C(F)(F)F)sc2c1CCC(=O)C2	12.2%	12.4%	14.5%	-25.2% (active)	35.1%	-32.8% (active)	-11.1% (active)	81.8%	13%	11.2%	20.8%	-2.1% (active)	16.3%	8.8% (active)	2.89% (active)	91.1%	15.2%	4.15% (active)	4.69% (active)	30.4%
Cn1cc(-c2nn3cc(-c4ccncc4)nc3s2)c2cc(Cl)ccc21	76%	33.4%	61.2%	43.4%	116%	60.5%	51.3%	89.7%	10.5%	2.31% (active)	-4.53% (active)	19.5%	14.6%	66.8%	78.6%	89.5%	17.2%		32.4%	49.8%
O=C(NCCCNc1cc(-c2cn(-c3ccccc3)nc2-c2cccc(O)c2)ccn1)Nc1cc(C(F)(F)F)cc(C(F)(F)F)c1	88.1%	73.3%	79.4%	51.4%	93.4%	92.6%	74.1%	71.4%	63.1%	43.3%	53.9%	43.9%	75.7%	88.8%	66.9%	89.3%	64%	86.5%	69.7%	
CCCC(=O)NC(c1cccnc1)c1ccc2c(C)ccnc2c1O (stereo not given)	42.5%	15.1%	29.1%	11.8%	33.3%	13.8%	19.2%	37.8%	4.51% (active)	13.9%	41.2%	32.1%	21.1%	32.3%	11.2%	19.7%	19.2%	13.1%	9.99% (active)	67.6%
